Source: ChEMBL document CHEMBL3433997, “St. Jude Leishmania screening dataset” (2016)

biological target: Glucose transporter (Leishmania mexicana) (UniProt O61059); assay: ST_JUDE_LEISH: Cytotoxicity at 2uM final concentration against transgenic Leishmania Mexicana promastigotes LmGT2 that are glucose transport deficient and complemented with the L. Mexicana glucose transporter 2. Activity is measured by DNA content using SYBR green in vitro; type: functional

Row | SMILES | inhibition
1 | OC1CCC(Nc2ccc3ncc(-c4ccc5ccccc5c4)n3n2)CC1 (configuration not stated) | 3.53%
2 | N#Cc1ccc2c(c1)CCN(CCC1CCC(NC(=O)Nc3ccnc4ccccc34)CC1)C2 (configuration not stated) | 1.75%
3 | CN1CCN(CC(=O)Nc2ccc(-c3ccc(-c4nc5cc(C(F)(F)F)ccc5[nH]4)cc3)cc2)CC1 | 1.55%
4 | Cc1ccc(C(C)C)c(Oc2ccc3nc(N)nc(N)c3c2)c1 | 5.01%
5 | Cc1nnc(N2C(=N)SC(=Cc3ccc(-c4ccc(OC(F)(F)F)cc4)o3)C2=O)s1 | 3.61%
6 | Cc1cc(Nc2ccc(O)cc2)nc2cc(O)ccc12 | 3.51%
7 | CCC[C@@H]([C@@H](CC1CCCCC1)C(=O)N[C@H](C(=O)Nc1nccc(N)n1)C(C)(C)C)N(O)C=O | 4.24%
8 | COc1ccc2ncc(F)c(CCN3CC(O)C(CNCc4ccc5ccccc5c4)C3)c2n1 (configuration not stated) | 6.63%
9 | COc1ccccc1N1CCN(C(C(=O)NCc2ccc3c(c2)OCO3)c2ccc3c(c2)OCCCO3)CC1 (configuration not stated) | 3.62%
10 | CC(C)CSc1cc(C(=O)Nc2cc(Cl)ccc2O)ccn1 | -2.72%
11 | CCOC(=O)C1=C(C)N=c2sc(=Cc3cc(Cl)ccc3O)c(=O)n2C1c1cc(OC)c(OC)cc1Br (configuration not stated) | 11.5%
12 | C/C=C/C=C/C1=NCCc2cc(OCCC)ccc21 | 17.7%
13 | COc1ccc2nccc([C@@H](O)CN3CCC(NCCc4c[nH]c5ccccc45)CC3)c2c1 | 7.8%
14 | COc1ccc2nccc([C@@H](O)CN3CCC(NCc4nc5c(C#N)cccc5[nH]4)CC3)c2c1 | 3.84%
15 | CCN(CC)CCN(CCCc1ccc(-c2ccc(C(F)(F)F)cc2)cc1)C(=O)Cn1c(CCc2cccc(F)c2F)nc(=O)c2c1CCC2 | 6.62%
16 | COC(=O)c1cccc(CNCc2cccc(-c3ccc(-c4nc5ccccc5[nH]4)s3)c2)c1 | 1.96%
17 | COc1cc(CCCON2C(=N)N=C(N)NC2(C)C)cc(OC)c1OC | 1.06%
18 | COC(=O)c1ccc2nc(-c3ccc(/C=C/C(=O)NC4CCN(Cc5ccccc5)CC4)cc3)[nH]c2c1 | 5.84%
19 | CCN(CC)CCOc1ccc(N(Cc2ccc(C(C)(C)C)cc2)C(=O)c2ccc(Cc3ccccc3)cc2)cc1OC | 13.1%
20 | CC(C)N(Cc1ccc(-c2ccc(C(F)(F)F)cc2)cc1)C(=O)Cn1c(CCc2cccc(F)c2F)cc(=O)c2ccc(CCCN3CCCCC3)cc21 | 3.61%
21 | Cc1ccc(NC(=O)c2cccc(CN3CCCN(Cc4cccc(O)c4)CC3)c2)cc1 | 0.25%
22 | COc1ccc(-c2nc3c4ccccc4c4ccc(I)cc4c3[nH]2)cc1 | 2.32%
23 | CC(C)c1ccc(CN2CCC(CNC(=O)c3cc(-c4ccc(N(C)C)cc4)cs3)C2)cc1 (configuration not stated) | 2.27%
24 | O=C(/C=C/c1ccc(Cl)c(Cl)c1)NC1CCC(CN2CCC(c3coc4ccccc34)CC2)CC1 (configuration not stated) | -1.87%
25 | CC(C)COc1ccc(Cl)cc1Cc1nc(-c2nc3ccc(CN(C)C)cc3[nH]2)co1 | 4.57%
26 | CCCN(C(=O)c1ccccc1C)c1nnc(-c2cccc(C)c2)s1 | -2.31%
27 | Nc1nc(N)c2c(ccc3c2cnn3S(=O)(=O)N2CCCC2)n1 | -2.01%
